40 compounds from PubChem BioAssay (Tox21) can be followed below.

Each structure is given as a SMILES string. Inconclusive results are not listed. A call without a number means that no potency is given here. Activity calls are given as the source filed them. Calls come from the whole dose curve; as a rule, active = well fitted inhibition curve with a large enough effect in the signal ratio in the repeat runs (not every such curve was filed as active); inconclusive = weak or mixed curves, or effect the other way; inactive = no such curve, though single readings can be large or run the other way; the % refers to the signal ratio.
Potency is the fitted concentration of half-maximal effect.

Sequence of Glucocorticoid receptor (Homo sapiens) (P04150 whole entry, looked up): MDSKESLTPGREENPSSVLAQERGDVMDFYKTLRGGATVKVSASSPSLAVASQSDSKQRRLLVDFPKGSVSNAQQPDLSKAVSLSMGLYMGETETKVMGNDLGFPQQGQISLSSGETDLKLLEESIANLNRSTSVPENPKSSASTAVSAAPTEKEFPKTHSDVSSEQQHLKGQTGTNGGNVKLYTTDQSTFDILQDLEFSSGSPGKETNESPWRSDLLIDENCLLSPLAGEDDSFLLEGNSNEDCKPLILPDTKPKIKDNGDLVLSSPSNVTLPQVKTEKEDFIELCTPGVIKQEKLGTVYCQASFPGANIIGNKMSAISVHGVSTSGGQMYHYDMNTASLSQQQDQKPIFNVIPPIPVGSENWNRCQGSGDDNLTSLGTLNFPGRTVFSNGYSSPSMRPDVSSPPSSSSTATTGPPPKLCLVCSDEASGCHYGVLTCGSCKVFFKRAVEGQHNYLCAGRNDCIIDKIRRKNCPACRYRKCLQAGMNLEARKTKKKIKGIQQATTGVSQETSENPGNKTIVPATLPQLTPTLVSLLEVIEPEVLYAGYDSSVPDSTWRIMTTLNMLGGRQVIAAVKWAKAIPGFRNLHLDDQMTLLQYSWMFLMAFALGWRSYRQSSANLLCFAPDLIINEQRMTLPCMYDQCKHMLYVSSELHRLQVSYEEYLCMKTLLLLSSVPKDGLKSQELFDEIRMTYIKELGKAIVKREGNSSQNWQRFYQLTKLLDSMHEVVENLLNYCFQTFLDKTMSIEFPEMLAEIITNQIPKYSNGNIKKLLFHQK

The assay has as its target Glucocorticoid receptor (Homo sapiens) (UniProt P04150). Description: qHTS assay to identify small molecule antagonists of the glucocorticoid receptor (GR) signaling pathway (AID 720692). Conditions: GR-bla HeLa, beta-lactamase FRET ratio, dexamethasone-stimulated, 18 h; series mostly up to 58.5 µM. The source says: U.S. Tox21 Program National Center for Advancing Translational Sciences [NCATS] NIH Chemical Genomics Center [NCGC] U.S. Environmental Protection Agency [EPA] National Institutes of Environmental Health Sciences [NIEHS] National Toxicology Program [NTP] U.S. Food and Drug Administration [FDA] Tox21 Assay Overview: The Glucocorticoid receptor (GR) is one of the members of the nuclear receptor family of ligand-dependent transcription factors. GR plays a critical role in carbohydrate, protein and lipid metabolisms and programmed cell death. CellSensor GR-bla HeLa cell line (Invitrogen) contains a beta-lactamase reporter gene under the control of the glucocorticoid response element stably integrated into HeLa cells, a cervical cancer cell line that expresses glucocorticoid receptor. The activation of the reporter gene under culture conditions can be detected by fluorescence intensity. This cell line has been used to screen the Tox21 10K compound library and to identify the compounds that inhibit the GR signaling.
Tox21 Assay Protocol Summary: The GR-bla HeLa cells were dispensed at 1500 cells/5 ul/well in 1536-well black wall/clear bottom plates using a Multidrop Combi (ThermoFisher Scientific, Waltham, MA) dispenser. After the assay plates were incubated at a 37 C/5% CO2 incubator for 4 hours, 23 nL of compounds dissolved in DMSO, positive controls or DMSO only was transferred to the assay plate by a pintool station (Kalypsys, San Diego, CA), followed by addition of 1 uL of dexamethasone (5 nM, final concentration in the well). The plates were incubated at 37 C for 18 hours. After 1 uL of LiveBLAzerTM B/G FRET substrate was added using a Flying Reagent Dispenser (Aurora Discovery, San Diego, CA), the plates were incubated at room temperature for 2 hours, and fluorescence intensity was measured by an Envision plate reader (PerkinElmer, Shelton, CT).
With `CC#Cc1cc(C)nc(Nc2ccccc2)n1`, the Potency is 54.9 µM (active). The same measure for `CC(C)C(C)(N)C#N` (stereo not given): “inactive”. The same measure for `Clc1ccc(C(Cl)(Cl)Cl)cn1`: “inactive”; for `CCCOc1nn(C(=O)NS(=O)(=O)c2ccccc2C(=O)OC)c(=O)n1C`: “inactive”; for `CCOC(=O)CC(SP(=S)(OC)OC)C(=O)OCC` (stereo not given): “inactive”. The same measure for `BrCC1CO1` (stereo not given): “inactive”. `CC(Cc1ccccc1)NCCn1cnc2c1c(=O)n(C)c(=O)n2C` (stereo not given): the Potency entry was “inactive”. Then `O=C(Cl)/C=C/C(=O)Cl`, with “inactive”; and `CCOC(=O)N(C)N=O`, with “inactive”; and `O=[N+]([O-])CCO`, with “inactive”. Then `COc1cc(CCN)cc(OC)c1OC`, with “inactive”; and `CCOP(=O)(CN(CCO)CCO)OCC`, with “inactive”.

For the compound `CN=CNc1ccc(C)cc1C`, the Potency entry is “inactive”. The same measure for `[P]#[In]`: “inactive”; for `NCCOS(=O)(=O)O`: “inactive”; for `CC(O)CCl` (stereo not given): “inactive”. The same measure for `Nc1c(Cl)c(F)nc(OCC(=O)O)c1Cl`: “inactive”. Then `CCOC(=O)Nc1cccc(OC(=O)Nc2ccccc2)c1`, with “inactive”; and `O=CCCl`, with “inactive”.

For the compound `CC(C)[N+](C)(CCC(C(N)=O)(c1ccccc1)c1ccccc1)C(C)C`, the Potency entry is “inactive”. Then `COc1cccc(C=O)c1`, with “inactive”. The same measure for `CC[C@H](N)c1ccccc1`: “inactive”.

With `ClCOCCl`, the Potency result was “inactive”. As for `[O-][Br+2]([O-])O`, the Potency result was “inactive”.

`Cn1c(CCCC(=O)O)nc2cc(N(CCCl)CCCl)ccc21`: the Potency entry is “inactive”. The same measure for `CCCN1CCC[C@@H]2Cc3[nH]ncc3C[C@H]21`: “inactive”; for `O=c1[nH]oc2c1CCNC2`: “inactive”; for `CCN(CCO)CCO`: “inactive”.

On to `CN(C)C1CCCCC1`, for which the Potency result was “inactive”. The same measure for `COC1=CC(=O)O[C@@H](/C=C/c2ccccc2)C1`: “inactive”. As for `O=C(NC(O)C(Cl)(Cl)Cl)NC(O)C(Cl)(Cl)Cl` (stereo not given), the Potency entry was “inactive”. Then `CC1=C2[C@H]3OC(=O)[C@@H](C)[C@@H]3CC[C@@]2(C)C=CC1=O`, with “inactive”; and `CC(C)NCC(O)c1ccc([N+](=O)[O-])cc1` (stereo not given), with “inactive”.

Turning to `COc1ccc(CN2CCNCC2)c(OC)c1OC`, the Potency entry was “inactive”. Then `CCCCCCC(=O)CCCCCC/C=C/C[C@@H](O)[C@H](O)[C@@](N)(CO)C(=O)O`, with “inactive”; and `C=CC=O`, with “inactive”. The same measure for `CC(C)(C)c1cc(O)ccc1O`: “inactive”; for `C=C(Cl)CCl`: “inactive”; for `C=CC1(C)OC(=O)N(c2cc(Cl)cc(Cl)c2)C1=O` (stereo not given): “inactive”.

As to `OP(O)c1ccccc1`, the Potency result is “inactive”.
